Compounds without any hit were thinned out: in the full panel of roughly 83,000, 20% have a hit.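 Activity criterion: percent growth below 10, measured after cells in 96-well plates were exposed to a single compound concentration for 48 hours.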 Activity calls are given as the source filed them.
Columns and labels:
Experiment in all cases: NCI-60 one-dose screen, 48 h (100 = growth as untreated, 0 = no growth, -100 = all killed)
Conditions in all cases: 10 µM unless noted
DU-145 prostate = system: DU-145 prostate
K-562 leukemia = system: K-562 leukemia
MALME-3M melanoma = system: MALME-3M melanoma
MDA-MB-231 breast = system: MDA-MB-231 breast
RXF 393 renal = system: RXF 393 renal
SF-268 CNS = system: SF-268 CNS
SF-295 CNS = system: SF-295 CNS
SF-539 CNS = system: SF-539 CNS
UACC-257 melanoma = system: UACC-257 melanoma
M14 melanoma = system: M14 melanoma

Measured: growth

c1ccc(Cn2cc3c(c2-c2ccccc2)CCc2cnoc2-3)cc1
inactive: DU-145 prostate 88.3% | K-562 leukemia 16.2% | MALME-3M melanoma 45.8% | MDA-MB-231 breast 87.2% | RXF 393 renal 80.6% | SF-268 CNS 76.6% | SF-295 CNS 60.4% | SF-539 CNS 71.9% | UACC-257 melanoma 92.4% | M14 melanoma 44.1%

O=C1OCC2=C1C(c1ccccc1)c1cc3c(cc1N2CCO)OCCO3 (stereo not given)
active: DU-145 prostate -9.9% | SF-295 CNS 0.89% | SF-539 CNS -22.7% | M14 melanoma -21.8%
inactive: K-562 leukemia 10.5% | MALME-3M melanoma 67.1% | MDA-MB-231 breast 14.2% | RXF 393 renal 10.8% | SF-268 CNS 32.1% | UACC-257 melanoma 47.3%

COc1cccc(-c2cn3nc(-c4cn(C)c5ccccc45)sc3n2)c1
inactive: DU-145 prostate 106% | K-562 leukemia 48% | MALME-3M melanoma 84.1% | MDA-MB-231 breast 85.6% | RXF 393 renal 104% | SF-268 CNS 94.8% | SF-295 CNS 96.3% | SF-539 CNS 94% | UACC-257 melanoma 97.5% | M14 melanoma 84.3%

Nc1c(C(=O)Nc2cccc3ncccc23)sc2nc3c(cc12)CN(Cc1ccccc1)CC3
inactive: DU-145 prostate 93.9% | K-562 leukemia 34.8% | MALME-3M melanoma 76.2% | MDA-MB-231 breast 75.3% | RXF 393 renal 80.8% | SF-268 CNS 84.6% | SF-295 CNS 67.5% | SF-539 CNS 88.7% | UACC-257 melanoma 69.2% | M14 melanoma 90.1%

CC(=O)Nc1sc2c(c1-c1nc3ccccc3s1)CNC2
inactive: DU-145 prostate 25.6% | K-562 leukemia 13.2% | MALME-3M melanoma 19% | MDA-MB-231 breast 21.9% | RXF 393 renal 18% | SF-268 CNS 40.4% | SF-295 CNS 13.3% | SF-539 CNS 28.4% | UACC-257 melanoma 27.6% | M14 melanoma 21.9%

COc1cc(-c2ccc(-c3ccc(C(=N)N)cc3)s2)cc(OC)c1OC
active: K-562 leukemia 1.05%
inactive: DU-145 prostate 63.6% | MALME-3M melanoma 32.7% | MDA-MB-231 breast 53.2% | RXF 393 renal 80.9% | SF-268 CNS 65.1% | SF-295 CNS 46.2% | SF-539 CNS 47.1% | UACC-257 melanoma 63.5% | M14 melanoma 47.9%

COc1ccc2c(c1)c(-c1nc(-c3ccc4ccccc4c3)cs1)cn2C
inactive: DU-145 prostate 103% | K-562 leukemia 67.7% | MALME-3M melanoma 149% | MDA-MB-231 breast 80.2% | RXF 393 renal 69.1% | SF-268 CNS 100% | SF-295 CNS 104% | SF-539 CNS 89% | UACC-257 melanoma 94% | M14 melanoma 96.9%

O=C(/C=C/c1ccco1)Nc1ncc(Cc2cc(Cl)ccc2Cl)s1
inactive: DU-145 prostate 13.9% | MALME-3M melanoma 49% | MDA-MB-231 breast 47.4% | SF-268 CNS 44% | UACC-257 melanoma 38.8%
active: K-562 leukemia 7.9% | RXF 393 renal -2.79% | SF-295 CNS 9.56% | SF-539 CNS -18.8% | M14 melanoma 6.81%

CC(O)CNC(Cc1ccccc1)c1ccc2c(c1)OCO2 (stereo not given)
inactive: DU-145 prostate 107% | K-562 leukemia 90.5% | MALME-3M melanoma 91% | MDA-MB-231 breast 99.5% | RXF 393 renal 110% | SF-268 CNS 95.9% | SF-295 CNS 88.8% | SF-539 CNS 87.4% | UACC-257 melanoma 103% | M14 melanoma 80.4%

CCOc1ccc(/C=C/C(=O)c2cccc(OCCCOc3cccc(C(=O)/C=C/c4ccc(OCC)cc4)c3)c2)cc1
inactive: DU-145 prostate 82.8% | K-562 leukemia 69.9% | MALME-3M melanoma 100% | MDA-MB-231 breast 83.3% | RXF 393 renal 105% | SF-268 CNS 85.3% | SF-295 CNS 76.4% | SF-539 CNS 110% | UACC-257 melanoma 82.7% | M14 melanoma 69%

CCOC(=O)c1cnn(CC(C)O)c1NC(=O)NCc1cccc(F)c1 (stereo not given)
inactive: DU-145 prostate 96.7% | K-562 leukemia 81.1% | MALME-3M melanoma 99.2% | MDA-MB-231 breast 106% | RXF 393 renal 111% | SF-268 CNS 101% | SF-295 CNS 99.9% | SF-539 CNS 98.2% | UACC-257 melanoma 99.7% | M14 melanoma 83.2%

C[C@H](c1nc2ccc(C#N)cc2[nH]1)[C@H]1CC[C@H]2[C@@H]3CCC4=CC(=O)CC[C@]4(C)[C@H]3CC[C@]12C
inactive: DU-145 prostate 68.9% | K-562 leukemia 40.8% | MALME-3M melanoma 85.6% | MDA-MB-231 breast 70.1% | RXF 393 renal 64.3% | SF-268 CNS 78.5% | SF-295 CNS 48.7% | SF-539 CNS 62.9% | UACC-257 melanoma 68.2% | M14 melanoma 70.1%

CSc1ccc2c3c(n(C[C@H](O)CO)c(=O)c2c1)-c1ccccc1C3=O
inactive: DU-145 prostate 22% | K-562 leukemia 20.7% | MALME-3M melanoma 74.4% | MDA-MB-231 breast 108% | RXF 393 renal 79.7% | SF-268 CNS 44% | SF-295 CNS 14.3% | SF-539 CNS 10.3% | UACC-257 melanoma 85.5% | M14 melanoma 52.2%

Cc1nn(-c2ccc([N+](=O)[O-])cc2)c2ncnc(N/N=C/c3ccccc3O)c12
active: MALME-3M melanoma 2.12% | SF-268 CNS 9.25% | SF-539 CNS 7.49% | M14 melanoma -17.7%
inactive: DU-145 prostate 20.7% | K-562 leukemia 11.2% | MDA-MB-231 breast 29% | RXF 393 renal 15.7% | SF-295 CNS 12.6% | UACC-257 melanoma 13.2%

O=C(NN1C(=O)CSC1c1cccc([N+](=O)[O-])c1)c1ccc(NC(=O)c2ccccn2)cc1 (stereo not given)
inactive: DU-145 prostate 94.1% | K-562 leukemia 100% | MALME-3M melanoma 94.4% | MDA-MB-231 breast 113% | RXF 393 renal 115% | SF-268 CNS 96.1% | SF-295 CNS 97.2% | SF-539 CNS 99.8% | UACC-257 melanoma 99% | M14 melanoma 102%

CS(=O)(=O)Nc1cc(-c2ccc3ncnc(Nc4ccc(OCc5ccccn5)c(Cl)c4)c3c2)cnc1Cl
active: MALME-3M melanoma -35.7% | MDA-MB-231 breast 2.29% | RXF 393 renal -31.4% | SF-295 CNS -2.49% | SF-539 CNS -11.7%
inactive: DU-145 prostate 16.5% | K-562 leukemia 21.1% | SF-268 CNS 10.9% | UACC-257 melanoma 14.3% | M14 melanoma 30%

Nc1nc(N(Cc2ccccc2)c2ccccc2)c2cn[nH]c2n1
inactive: DU-145 prostate 88.2% | K-562 leukemia 23.9% | MALME-3M melanoma 62.8% | MDA-MB-231 breast 62.1% | RXF 393 renal 67.6% | SF-268 CNS 73.8% | SF-295 CNS 51.5% | SF-539 CNS 68.8% | UACC-257 melanoma 99.7% | M14 melanoma 33.5%

COC(=O)c1sccc1-c1cc(O)c(C(=O)Nc2ccccc2)s1
inactive: DU-145 prostate 99.1% | K-562 leukemia 91.6% | MALME-3M melanoma 84.5% | MDA-MB-231 breast 91.5% | RXF 393 renal 115% | SF-268 CNS 91.7% | SF-295 CNS 99.4% | SF-539 CNS 98.8% | UACC-257 melanoma 91.6% | M14 melanoma 93.3%

CSc1ccc(N2C(=N)C(=S)N(c3ccc(C)cc3)C2=O)cc1
inactive: DU-145 prostate 104% | K-562 leukemia 82% | MALME-3M melanoma 94.4% | MDA-MB-231 breast 101% | RXF 393 renal 113% | SF-268 CNS 90.7% | SF-295 CNS 96.1% | SF-539 CNS 92.8% | UACC-257 melanoma 99.7% | M14 melanoma 86.1%

COc1cc2c(c(OC)c1OC)C(=O)CC(c1cccc(C(=O)Nc3ccccc3Br)c1)O2 (stereo not given)
inactive: DU-145 prostate 83.7% | K-562 leukemia 74.1% | MALME-3M melanoma 99.6% | MDA-MB-231 breast 91.1% | RXF 393 renal 110% | SF-268 CNS 73.8% | SF-295 CNS 98.1% | SF-539 CNS 90.4% | UACC-257 melanoma 92.7% | M14 melanoma 91.1%

COc1ccccc1S(=O)(=O)Nc1ccc2c3c(cc(CCC(=O)NCCCCNc4cccc5c4C(=O)N(C4CCC(=O)NC4=O)C5=O)cc13)C(=O)N2C (stereo not given)
active: MALME-3M melanoma -29% | MDA-MB-231 breast -33.3% | RXF 393 renal -14.4%
inactive: DU-145 prostate 75.9% | K-562 leukemia 17.4% | SF-268 CNS 11.9% | SF-295 CNS 47.6% | SF-539 CNS 31.3% | UACC-257 melanoma 71.7% | M14 melanoma 36%

Cc1c2ccccc2nc2cc3c(cc12)[C@H]1CC[C@]2(C)C(=O)CC[C@H]2[C@@H]1CC3
inactive: DU-145 prostate 106% | K-562 leukemia 90.2% | MALME-3M melanoma 108% | MDA-MB-231 breast 91.6% | RXF 393 renal 101% | SF-268 CNS 89.5% | SF-295 CNS 99.9% | SF-539 CNS 96.5% | UACC-257 melanoma 98.3% | M14 melanoma 102%

CCN1C(=O)N(CC)C2C1NN=c1s/c(=C\c3ccc(OC)cc3)c(=O)n12 (stereo not given)
active: DU-145 prostate 6.18% | K-562 leukemia 8.38% | SF-539 CNS -21.4% | M14 melanoma 6.11%
inactive: MALME-3M melanoma 40.2% | MDA-MB-231 breast 16.3% | RXF 393 renal 33.9% | SF-268 CNS 49.4% | SF-295 CNS 13.2% | UACC-257 melanoma 56.3%

CCOC(=O)NC(=S)n1oc(=O)c2ccccc21
inactive: DU-145 prostate 106% | K-562 leukemia 112% | MALME-3M melanoma 95.4% | MDA-MB-231 breast 96.8% | RXF 393 renal 111% | SF-268 CNS 96.1% | SF-295 CNS 103% | SF-539 CNS 95.6% | UACC-257 melanoma 105% | M14 melanoma 104%

CCOc1ccc(NC(=O)Nc2ccc(OCC)cc2)cc1
inactive: DU-145 prostate 106% | K-562 leukemia 97.6% | MALME-3M melanoma 100% | MDA-MB-231 breast 110% | RXF 393 renal 114% | SF-268 CNS 104% | SF-295 CNS 95.7% | SF-539 CNS 97.2% | UACC-257 melanoma 113% | M14 melanoma 109%

COc1ccc2[nH]cc(-c3nonc3-c3c[nH]c4ccc(Br)cc34)c2c1
active: K-562 leukemia 7.68% | MDA-MB-231 breast 5.3%
inactive: DU-145 prostate 43.8% | MALME-3M melanoma 70.4% | RXF 393 renal 76.7% | SF-268 CNS 47% | SF-295 CNS 26.1% | SF-539 CNS 56.3% | UACC-257 melanoma 64.2% | M14 melanoma 31.8%

Reference: PubChem BioAssay (NCI)
